Results on 68 molecules are retold here after PubChem BioAssay AID743279 (National Center for Advancing Translational Sciences (NCATS), 2014).

The campaign covered roughly 360,000 compounds. About 17,000 (4.7%) were called active. About 5% were inconclusive and are not listed. No stated cut-off is given here; in the data, active means activity change below about -50%; inconclusive means mostly about -30% to -49%; inactive means weaker than that. Many of the other results were omitted from the sample, so actives are more common in it than they were.
On the % scale 0 is the no-effect control and ±100 the full control effect.

This assay in a line: qHTS for Inhibitors of Inflammasome Signaling: IL-1-beta AlphaLISA Primary Screen. As to conditions: THP-1 LPS/ATP IL-1B secretion, 16 h; at 57.5 µM, stronger effect = lower value. In outline: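 THP-1 cells pretreated 1 hr with compounds (up to 57.5 uM final), then stimulated with LPS (250 ng/mL final) plus ATP (1.25 mM final); secreted IL-1B measured by AlphaLISA after 16 hr, decreased signal indicating inhibition.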
Background: In qHTS, concentration-response curves come from the screen itself.
Turning to `COc1ccc(Cl)cc1C(=O)NNC(=O)c1nc2nc(C)cc(C)n2n1`, the activity change is 27% (inactive).
Consider `CC(C)(O)C#Cc1ccc(CNC[C@H]2O[C@@H](n3cnc4c(=O)[nH]c(N)nc43)[C@H](O)[C@@H]2O)s1`, for which the activity change was 0% (inactive).
The result for `O=C(/C=C/c1ccco1)Nc1ccc(Oc2ccccc2)cc1` reads -58.1% (active).
The result for `CN(c1ccccc1)S(=O)(=O)c1ccc(C(=O)NCc2cccnc2)cc1` reads 12% (inactive); that for `CSc1ncc(Sc2ccccc2)c(C(=O)O)n1`, 5.96% (inactive).
The result for `OCC1(Cc2ccccc2C(F)(F)F)CCN(Cc2ccncc2)CC1` reads 21.9% (inactive).
Regarding `O=C(CC[C@H]1O[C@@H](n2ccc(=O)[nH]c2=O)[C@H](O)[C@@H]1O)N[C@H](Cc1ccccc1)C(=O)NCc1ccco1`, the activity change was 17.1% (inactive).
As to `CCOC(=O)[C@]12CCCC=C1N(CCC1=CCCCC1)C(=O)[C@H](CC(=O)N1CCOCC1)C2`, the activity change was 12.3% (inactive).
The result for `CC(C)C[C@H]1CNC(=O)C(=O)N1C[C@@H]1CCCN1C[C@H](Cc1ccccc1)N1C[C@H](CC(C)C)N(CC2CCCCCC2)C(=O)C1=O` reads 0% (inactive).
With `CCN(C(=O)CN1C(=O)/C(=C/c2ccc(F)cc2)SC1=S)C1CCS(=O)(=O)C1` (stereo not drawn), the activity change is 0% (inactive).
The result for `COC(=O)c1ccc2c(c1)S(=O)(=O)NC2C` (stereo not drawn) reads 5.94% (inactive); that for `FC(F)(F)Oc1ccc(NC(=S)NCc2ccccc2)cc1`, -95% (active); that for `CC(=O)c1nn(-c2ccccc2)c(=Nc2ccccc2)cc1C`, -11% (inactive).
The result for `NC(CSC1(c2ccccc2)c2ccccc2-c2ccccc21)C(=O)O` (stereo not drawn) reads 24.5% (inactive); that for `O=[N+]([O-])c1ccc2[nH]c3c(c2c1)CCCC3O` (stereo not drawn), -14.8% (inactive); that for `Cc1ccc(CC2(C)C(=O)Nc3ccc(OC(F)(F)F)cc32)cc1` (stereo not drawn), -8.4% (inactive).
With `COc1cc2c(C(=O)N3CCN(C)CC3)c(CSc3ccccc3)n(C)c2cc1Br`, the activity change was -60.2% (active).
The result for `Cc1cc(C)c2c(NC(=O)C3CC3)nn(C)c2n1` reads -2.02% (inactive); that for `CC(=O)Nc1nc2ccccc2n1Cc1ccc(C)cc1`, -12.8% (inactive).
The result for `O=C(OCc1nnc(-c2ccccc2)o1)c1cc(=O)[nH]c2ccccc12` reads -11.8% (inactive); that for `Cc1cn([C@H]2C[C@H](O)[C@@H](CNC(=O)[C@H](N)Cc3cccnc3)O2)c(=O)[nH]c1=O`, 11.3% (inactive).
The result for `COc1ccc(-c2ccc3c(c2)C2CC3CCN2CCC#N)cc1` (stereo not drawn) reads 12.2% (inactive); that for `Cc1cccc(CS(=O)(=O)c2ncc(Cl)c(C(=O)Nc3ccc(F)cc3)n2)c1`, -93.5% (active); that for `Cc1onc(-c2ccccc2)c1-c1nnc(COC(=O)c2ccc(N(C)C)cc2)o1`, 21.8% (inactive).
As to `Cc1cccc(NC(=S)NCc2ccc3[nH]c4c(c3c2)CCCC4)c1`, the activity change was -10.4% (inactive).
Take `Cc1ccc(-c2noc(CSc3nnc(-c4ccncc4)n3-c3ccc(F)cc3)n2)cc1`: the activity change is -15.2% (inactive).
Turning to `N#Cc1c(N)n(CCOC(=O)c2ccc(Cl)cc2)c2nc3ccccc3nc12`, the activity change is -16.3% (inactive).
The result for `CC(C)C1CCN(C(=O)C2CCC(=O)N(C3CCCCCC3)C2)CC1` (stereo not drawn) reads -3.63% (inactive); that for `CCOC(=O)c1ccccc1NC(=O)COC(=O)CCC(=O)N1CCOCC1`, -2.88% (inactive); that for `CCN1CCC2(CC1)N=C(c1ccc(F)cc1)C(=S)N2C(=O)c1ccc(C)cc1`, -115% (active).
For `O=C(c1ccc2c(c1)C(=O)N(c1ccc(Cl)cc1)C2=O)N1CCN(c2ccccn2)CC1`, the activity change was 15.8% (inactive).
The result for `Cc1c(C(=O)N2CCCc3ccccc32)oc2ccccc12` reads 3.03% (inactive).
For `COc1cc(C(=O)OC(C)C(=O)NCC2CCCCC2)cc(NC(=O)c2ccco2)c1OC` (stereo not drawn), the activity change was -6.5% (inactive).
The result for `Cc1cc(C(=O)O)ccc1[N+](=O)[O-]` reads -16.6% (inactive); that for `CCc1noc(C)c1C(=O)Nc1nc(-c2ccccc2)cs1`, 61.4% (inactive).
The result for `CCC(C)(C)NC(=O)CN(Cc1cccs1)C(=O)CNS(=O)(=O)c1ccc(F)cc1` reads 4.73% (inactive); that for `CCCCCCNC(=O)O[C@H]1CN(C(=O)OC(C)C)N(C(=O)OC(C)C)[C@@H]2CN(S(=O)(=O)c3ccc(C)cc3)C[C@]12O`, -63.8% (active); that for `OC(COc1ccc(Br)cc1)CN1CCCC1` (stereo not drawn), -27.2% (inactive).
Take `OCCN1CCN(c2ncnc3c2ncn3[C@H]2CN(Cc3ccco3)C[C@@H](CO)O2)CC1`: the activity change was 10% (inactive).
For `COC(=O)c1cc(NC(=O)Cc2ccccc2[N+](=O)[O-])ccc1Cl`, the activity change is 11.8% (inactive).
The result for `CCC1CCCCN1C(=O)CSc1nc(C)cc(C)n1` (stereo not drawn) reads -6.03% (inactive).
The result for `Cc1cccc(-n2c(SCC(N)=O)nc3c(c2=O)C2(CCCCC2)Cc2ccccc2-3)c1` reads -72.3% (active); that for `COc1ccc(C(O)C(O)(C(=O)OC(C)C)c2ccc(C)cc2)cc1` (stereo not drawn), -21% (inactive); that for `C=CC(=O)Nc1ccc(Nc2ccnc(Nc3ccc(N4CCN(C)CC4)cc3)n2)cc1`, -83.2% (active).
Take `Cc1ccc([C@@H]2CC(=O)[C@@H]3CN(S(=O)(=O)c4ccc(C)cc4)[C@H](c4ccccc4F)C[C@@H]3N2S(=O)(=O)c2ccc(Cl)cc2)cc1`: the activity change was 0% (inactive).
The result for `Cc1cccc(NC(=O)CSC(N)=O)c1C` reads -90.9% (active).
On to `O=S(=O)(Nc1ccc2[nH]ncc2c1)c1ccccc1Cl`, for which the activity change is -6.19% (inactive).
The result for `COc1ccc(-c2[nH]ncc2/C=N/NC(=O)c2cc(Br)ccc2O)c(OC)c1` reads 86.3% (inactive); that for `Fc1ccccc1/C=N/Nc1cc(N2CCCCC2)ncn1`, -12% (inactive).
The result for `O=C(c1cccs1)C1C(c2ccc(Br)cc2)NC(=S)NC1(O)C(F)(F)F` (stereo not drawn) reads -6.17% (inactive).
Take `O=C(CNc1ccccc1N1CCCC1=O)Nc1cc(Cl)ccc1-n1cncn1`: the activity change is -19.4% (inactive).
The result for `CCc1ccccc1NC(=O)CSc1nnc([C@@H](NC(=O)OC(C)(C)C)C(C)CC)o1` (stereo partly drawn) reads 9.72% (inactive).
Turning to `CC(C)(C)OC(=O)CNC(=O)c1[nH]cnc1C(=O)N[C@@H](CCCCN)C(=O)OC(C)(C)C`, the activity change was -12.6% (inactive).
In the case of `CCc1nc(C)cn1S(=O)(=O)c1cc([N+](=O)[O-])ccc1Cl`, the activity change is -82.5% (active).
The result for `COc1cc(/C=N/n2c(C)n[nH]c2=S)ccc1OCc1ccccc1` reads 20.1% (inactive); that for `O=S(=O)(NCCCN1CCOCC1)c1ccc(F)c(Cl)c1`, -0.644% (inactive).
`CC[C@]12c3[nH]c4cc(CCC(=O)N(C)C)ccc4c3CCN1C(=O)[C@@H](CC(=O)NCCCN(C)C)C[C@@H]2C(=O)N1CCN(C(=O)c2ccco2)CC1`: the activity change was 0% (inactive).
Consider `C/C(=N\NC(=O)NC1CCCCC1)c1ccc(OC(F)F)cc1OC(F)F`, for which the activity change was -80.5% (active).
In the case of `O=C1CC(C(=O)O)NC(=S)N1` (stereo not drawn), the activity change was 3.02% (inactive).
On to `O=C(CCc1ccccc1)Nc1ncc([N+](=O)[O-])s1`, for which the activity change was -59.9% (active).
As for `Cc1cccc(CC(=O)N2CCN=C2SCc2ccc([N+](=O)[O-])cc2)c1`, the activity change is -73.1% (active).
The result for `CCOC(=O)Nc1ccc2c(c1)N(C(=O)CCN1CCN(CCO)CC1)c1ccccc1CC2` reads -7.2% (inactive).
The result for `O=C1NC(O)CCN1C1CC(O)C(CO)O1` (stereo not drawn) reads 0% (inactive); that for `O=C(N/N=C\c1ccc(Br)cc1)c1ccc(Cn2cccn2)o1`, -3.71% (inactive); that for `Cc1nn(Cc2ccc(Cl)cc2)c(Cl)c1/C=N/NC(=O)CNc1ccccc1F`, -13.7% (inactive).
The result for `O=C(Nc1ccccc1)Oc1cccc2cccnc12` reads -91.6% (active); that for `COC(=O)c1ccc(CNC(=O)Cn2cc(C)c(=O)[nH]c2=O)cc1`, 15.5% (inactive); that for `O=C(COC(=O)CN1C(=O)C2CCCCC2C1=O)Nc1ccc(F)c(F)c1F` (stereo not drawn), 4.41% (inactive).
